Assay outcomes from PubChem.
SARS PLpro yeast: qHTS of Yeast-based Assay for SARS-CoV PLP. S. cerevisiae expressing SARS-CoV PLpro, growth rescue. Potency, µM (highest dose often 32.9 µM), most hits filed as activators. hit rate 0.19% among 330,000; calls by dose curve; note: nearly all actives have a fitted effect of over 55% in size
Pf growth 96h: Primary qHTS for delayed death inhibitors of the malarial parasite plastid, 96 hour incubation; P. falciparum luciferase reporter growth, 96 h; Potency, µM (highest dose often 28.7 µM), hits mostly inhibitors; hit rate 6.9% among 320,000; AID 504834, 2011
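Luminescence readout: decreased luciferase signal marks inhibited growth of reporter-expressing P. falciparum in infected red cells (2% hematocrit, 0.05% parasitemia final), exposed to compound two generations (96 h, 37 C, 5% CO2).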
AMA1 RON2 block: qHTS for Inhibitors of AMA1-RON; Towards Development of Antimalarial Drug Lead: Primary Screen. Plasmodium falciparum AMA1 (3D7) - RON2 peptide interaction. hit rate 0.2% among 360,000. AlphaScreen AMA1-biotinylated RON2 peptide binding. Potency, µM (top dose mostly 58.2 µM), hits mostly inhibitors; note: nearly all actives have a fitted effect of over 45% in size
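AMA1 (3D7) with his tag at 25 nM final met compounds first, then biotinylated RON2 peptide at 25 nM; detection used donor plus acceptor beads, 10 µg/mL apiece, read by AlphaScreen after 30 min at room temperature.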
Pf growth 48h: Primary qHTS for delayed death inhibitors of the malarial parasite plastid, 48 hour incubation | P. falciparum luciferase growth in erythrocytes, 48 h | Potency, µM (series often up to 28.7 µM), most hits filed as inhibitors | hit rate 5.9% among 310,000 | AID 504832, 2011
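Read-out is firefly luciferase luminescence from an integrated reporter in P. falciparum, so falling signal marks reduced parasite growth. Infected erythrocytes were at 2% hematocrit and 0.1% parasitemia (final) in Albumax-supplemented RPMI 1640.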
Hits are given with their value. An excerpt weighted towards active compounds, which were near 9.4% of everything screened. Unless noted, calls come from the whole dose curve; as a rule, active = well fitted curve in the direction sought with a large enough effect; inconclusive = small, poorly fitted or top-dose-only effect, or another doubt; inactive = no such curve, though single readings can be large; an effect the other way counts as inactive or inconclusive.

O=C(NNC(=O)C12CC3CC(CC(C3)C1)C2)c1ccccc1O was read as SARS PLpro yeast inconclusive, Pf growth 96h inconclusive, AMA1 RON2 block inactive and Pf growth 48h inconclusive.
Screening Cc1ccc(-c2cn(-c3ccccc3)c(=S)[nH]2)cc1C returned SARS PLpro yeast inactive, Pf growth 96h inconclusive and AMA1 RON2 block inactive.
For COc1cc(C2=Nc3ccc(Br)cc3C(c3ccccc3)N2CC(=O)NN)cc(OC)c1OC (centres undefined) the results were SARS PLpro yeast inactive, Pf growth 96h inconclusive, AMA1 RON2 block inactive and Pf growth 48h 8.3µM.
`OCCC1CN(Cc2nc(-c3ccccc3)cs2)CCN1CCc1ccccc1` (centres undefined) gave SARS PLpro yeast inactive, Pf growth 96h inconclusive, AMA1 RON2 block inactive and Pf growth 48h inconclusive.
For CCOc1ccc(CCNC(=O)c2cc(C)on2)cc1OCC the results were Pf growth 96h inconclusive, AMA1 RON2 block inactive and Pf growth 48h 10.4µM.
CC(C)Cc1nc2c(nnn2Cc2ccccc2F)c(=O)[nH]1 was read as SARS PLpro yeast inactive, Pf growth 96h 9.3µM, AMA1 RON2 block inactive and Pf growth 48h inconclusive.
For CN(C)CC(C)(C)CNCc1cc(=O)oc2ccc3ccccc3c12 the results were SARS PLpro yeast inactive, Pf growth 96h inactive, AMA1 RON2 block inactive and Pf growth 48h inactive.
Screening COc1ccc(-c2noc(CN(C)Cc3ccccc3)n2)c(OC)c1OC returned SARS PLpro yeast inactive, Pf growth 96h 3.7µM, AMA1 RON2 block inactive and Pf growth 48h inactive.
`COc1ccc(-c2noc(-c3ccccc3C(=O)Nc3cccnc3)n2)cc1OC` gave SARS PLpro yeast inactive, AMA1 RON2 block inactive and Pf growth 48h 10µM.
Screening CCCn1c(N)c(C(=O)CSc2nc(C3CC3)n(-c3ccccc3)n2)c(=O)[nH]c1=O returned SARS PLpro yeast inactive and AMA1 RON2 block inactive.
`O=C(NC1CCCC1)c1ccc(Cl)s1` gave SARS PLpro yeast inactive, Pf growth 96h inactive, AMA1 RON2 block inactive and Pf growth 48h inconclusive.
Screening CCOc1ccc(N2CC(C(=O)Nc3ccc4c(c3)OCCO4)CC2=O)cc1 (centres undefined) returned SARS PLpro yeast inactive, Pf growth 96h inactive, AMA1 RON2 block inactive and Pf growth 48h inactive.
For O=C(Nc1cc(C(F)(F)F)ccc1N1CCCCC1)c1cccc([N+](=O)[O-])c1 the results were SARS PLpro yeast inactive, Pf growth 96h inconclusive, AMA1 RON2 block inconclusive and Pf growth 48h 14.7µM.
For Cc1[nH]n(-c2ccccc2)c(=O)c1-c1cccc(Cl)c1 the results were SARS PLpro yeast inactive, Pf growth 96h 1.47µM, AMA1 RON2 block inactive and Pf growth 48h 1.65µM.
Screening CN(Cc1cccc(C(F)(F)F)c1)Cc1nc(-c2cnccn2)no1 returned SARS PLpro yeast inactive, Pf growth 96h 7.38µM, AMA1 RON2 block inactive and Pf growth 48h inactive.
For CCC(=O)O[C@@]1(C(=O)SCF)[C@@H](C)C[C@H]2[C@@H]3C[C@@H](F)C4=CC(=O)C=C[C@@]4(C)[C@]3(F)[C@@H](O)C[C@]21C the results were Pf growth 96h 4.1µM and Pf growth 48h 5.7µM.
`Cc1cccc(OCCn2c(CCCO)nc3ccccc32)c1` gave SARS PLpro yeast inactive, Pf growth 96h inconclusive, AMA1 RON2 block inactive and Pf growth 48h 15µM.
Screening Cc1cc(Cl)c(S(=O)(=O)Nc2ccccn2)cc1OCC(N)=O returned SARS PLpro yeast inactive, Pf growth 96h inactive, AMA1 RON2 block inactive and Pf growth 48h inactive.
Screening COc1ccc(CCn2c(C3CCCCC3)nc3c(c(=O)c4ccccc4n3C)c2=O)cc1OC returned SARS PLpro yeast inactive, Pf growth 96h 4.7µM, AMA1 RON2 block inactive and Pf growth 48h 3.3µM.
`CCOc1cccc(N2C(=O)CC(N(CCc3ccc(OC)c(OC)c3)C(=O)CC)C2=O)c1` (centres undefined) gave SARS PLpro yeast inactive, Pf growth 96h 5.9µM, AMA1 RON2 block inactive and Pf growth 48h inactive.
Screening COc1ccc(NC(=O)CC2C(=O)N(C)C(=S)N2Cc2ccco2)cc1 (centres undefined) returned SARS PLpro yeast inactive, Pf growth 96h inactive, AMA1 RON2 block inactive and Pf growth 48h inactive.
For Cc1cc(C)c(C#N)c(SCC(=O)c2cccs2)n1 the results were SARS PLpro yeast inactive, AMA1 RON2 block inactive and Pf growth 48h inactive.
`COc1cc(C#Cc2c(C=O)n(C)c3ccccc23)cc(OC)c1` gave SARS PLpro yeast inactive, Pf growth 96h inconclusive, AMA1 RON2 block inactive and Pf growth 48h inconclusive.
`CC(=O)Nc1ccc(NC(=O)COc2cc(C)cc3oc(=O)cc(C)c23)cc1` gave SARS PLpro yeast inactive, Pf growth 96h inactive, AMA1 RON2 block inactive and Pf growth 48h inactive.
For COC(=O)c1[nH]c2ccccc2c1NC(=O)C(C)N1CCOCC1 (centres undefined) the results were SARS PLpro yeast inactive, Pf growth 96h inactive, AMA1 RON2 block inactive and Pf growth 48h inactive.
